The target of experiment [1] is Sphingosine kinase 1 (Homo sapiens) (UniProt Q9NYA1). Conditions: at 1 µM.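 Also: mean SPHK1 inhibition value reported from the GSK PKIS kinase panel screen.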
Experiment [2] deals with T1, Sphingosine kinase 2 (Homo sapiens) (UniProt Q9NRA0).
T1 sequence (whole entry): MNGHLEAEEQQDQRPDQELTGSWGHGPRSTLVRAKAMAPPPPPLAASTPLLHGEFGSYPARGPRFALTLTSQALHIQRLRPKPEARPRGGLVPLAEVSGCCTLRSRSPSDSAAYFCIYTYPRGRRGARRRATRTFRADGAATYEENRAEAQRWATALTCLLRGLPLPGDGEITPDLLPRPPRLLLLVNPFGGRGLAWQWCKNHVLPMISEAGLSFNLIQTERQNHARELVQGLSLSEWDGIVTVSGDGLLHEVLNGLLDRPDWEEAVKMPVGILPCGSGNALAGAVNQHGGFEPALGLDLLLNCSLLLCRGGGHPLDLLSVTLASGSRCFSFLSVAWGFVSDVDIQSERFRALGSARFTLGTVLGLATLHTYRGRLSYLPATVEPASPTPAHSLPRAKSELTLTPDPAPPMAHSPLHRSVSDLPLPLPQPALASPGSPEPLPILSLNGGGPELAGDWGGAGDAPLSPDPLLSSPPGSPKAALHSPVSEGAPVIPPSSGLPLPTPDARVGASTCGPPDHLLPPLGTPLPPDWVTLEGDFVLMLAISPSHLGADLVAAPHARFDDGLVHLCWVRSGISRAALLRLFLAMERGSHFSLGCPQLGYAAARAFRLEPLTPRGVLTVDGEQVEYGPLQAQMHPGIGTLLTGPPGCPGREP
Conditions: at 0.1 µM.

In experiment [3] the target is T1, Sphingosine kinase 2 (Homo sapiens). Conditions: at 1 µM.
Experiment [4] has as its target Casein kinase II subunit alpha (Homo sapiens) (UniProt P68400). Conditions: at 0.1 µM.
The target is the same in experiment [5]. Conditions: at 1 µM.
Experiment [6] deals with T2, Inhibitor of nuclear factor kappa-B kinase subunit alpha (Homo sapiens) (UniProt O15111).
T2 sequence (whole entry): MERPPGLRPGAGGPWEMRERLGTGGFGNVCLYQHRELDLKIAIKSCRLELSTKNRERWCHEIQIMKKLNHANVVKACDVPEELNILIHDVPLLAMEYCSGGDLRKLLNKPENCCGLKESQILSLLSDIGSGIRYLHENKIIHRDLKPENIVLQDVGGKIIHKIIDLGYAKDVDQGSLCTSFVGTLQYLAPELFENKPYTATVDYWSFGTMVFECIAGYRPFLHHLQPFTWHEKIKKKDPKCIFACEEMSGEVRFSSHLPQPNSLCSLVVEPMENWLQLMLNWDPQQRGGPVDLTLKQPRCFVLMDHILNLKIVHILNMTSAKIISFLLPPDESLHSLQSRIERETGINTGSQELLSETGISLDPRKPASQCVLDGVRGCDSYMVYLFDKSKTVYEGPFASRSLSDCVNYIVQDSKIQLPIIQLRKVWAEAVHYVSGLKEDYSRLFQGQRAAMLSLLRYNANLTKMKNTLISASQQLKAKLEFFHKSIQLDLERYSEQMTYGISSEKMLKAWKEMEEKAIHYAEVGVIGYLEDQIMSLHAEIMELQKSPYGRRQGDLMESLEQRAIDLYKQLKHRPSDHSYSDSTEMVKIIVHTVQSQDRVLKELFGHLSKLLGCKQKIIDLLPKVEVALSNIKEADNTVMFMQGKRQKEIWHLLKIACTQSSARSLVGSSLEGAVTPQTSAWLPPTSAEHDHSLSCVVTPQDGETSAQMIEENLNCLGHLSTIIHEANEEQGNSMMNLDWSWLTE
Conditions: at 0.1 µM.

Experiment [7] concerns the target T2, Inhibitor of nuclear factor kappa-B kinase subunit alpha (Homo sapiens). Conditions: at 1 µM.
Experiment [8] has as its target T3, Inhibitor of nuclear factor kappa-B kinase subunit beta (Homo sapiens) (UniProt O14920).
T3 sequence (whole entry): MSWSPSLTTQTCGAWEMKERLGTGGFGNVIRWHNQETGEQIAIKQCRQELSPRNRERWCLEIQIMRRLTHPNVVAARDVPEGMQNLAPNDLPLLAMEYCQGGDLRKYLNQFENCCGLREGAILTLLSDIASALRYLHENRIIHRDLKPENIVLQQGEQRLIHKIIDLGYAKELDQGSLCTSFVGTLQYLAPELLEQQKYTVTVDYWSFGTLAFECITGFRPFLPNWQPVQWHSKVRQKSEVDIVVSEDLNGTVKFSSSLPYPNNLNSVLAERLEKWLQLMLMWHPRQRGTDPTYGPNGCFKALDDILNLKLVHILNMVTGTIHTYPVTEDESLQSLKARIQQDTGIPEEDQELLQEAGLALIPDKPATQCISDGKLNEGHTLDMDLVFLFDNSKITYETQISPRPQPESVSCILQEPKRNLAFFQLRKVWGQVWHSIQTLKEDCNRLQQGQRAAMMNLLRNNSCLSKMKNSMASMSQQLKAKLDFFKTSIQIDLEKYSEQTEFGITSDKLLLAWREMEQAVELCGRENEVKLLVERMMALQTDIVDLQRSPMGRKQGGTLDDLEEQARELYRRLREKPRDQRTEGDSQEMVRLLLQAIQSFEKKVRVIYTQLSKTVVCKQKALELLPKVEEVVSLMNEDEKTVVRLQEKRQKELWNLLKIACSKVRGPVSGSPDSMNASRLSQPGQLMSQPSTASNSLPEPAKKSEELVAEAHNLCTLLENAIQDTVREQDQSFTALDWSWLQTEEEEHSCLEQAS
Conditions: at 0.1 µM.

Experiment [9] concerns the target T3, Inhibitor of nuclear factor kappa-B kinase subunit beta (Homo sapiens). Conditions: at 1 µM.
The target of experiment [10] is T4, Inhibitor of nuclear factor kappa-B kinase subunit epsilon (Homo sapiens) (UniProt Q14164).
T4 sequence (whole entry): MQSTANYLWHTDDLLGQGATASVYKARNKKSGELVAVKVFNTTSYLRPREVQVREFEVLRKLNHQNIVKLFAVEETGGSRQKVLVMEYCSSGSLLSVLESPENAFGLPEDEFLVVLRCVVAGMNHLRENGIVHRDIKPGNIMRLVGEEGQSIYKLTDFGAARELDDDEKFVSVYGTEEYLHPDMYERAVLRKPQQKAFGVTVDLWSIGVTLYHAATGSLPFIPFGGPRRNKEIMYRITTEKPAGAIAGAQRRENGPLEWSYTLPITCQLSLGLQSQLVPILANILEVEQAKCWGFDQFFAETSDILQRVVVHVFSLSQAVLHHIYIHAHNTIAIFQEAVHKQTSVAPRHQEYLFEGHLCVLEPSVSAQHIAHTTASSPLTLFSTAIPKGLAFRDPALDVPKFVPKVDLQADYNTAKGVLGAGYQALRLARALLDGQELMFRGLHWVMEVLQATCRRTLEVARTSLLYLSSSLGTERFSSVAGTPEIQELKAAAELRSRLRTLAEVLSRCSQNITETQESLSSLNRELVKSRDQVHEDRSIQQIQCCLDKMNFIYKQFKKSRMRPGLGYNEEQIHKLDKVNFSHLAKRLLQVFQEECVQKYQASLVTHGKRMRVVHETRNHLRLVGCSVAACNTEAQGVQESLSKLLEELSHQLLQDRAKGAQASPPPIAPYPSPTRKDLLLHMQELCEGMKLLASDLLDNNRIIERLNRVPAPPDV
Conditions: at 0.1 µM.

The target in experiment [11] is T4, Inhibitor of nuclear factor kappa-B kinase subunit epsilon (Homo sapiens). Conditions: at 1 µM.
Experiment [12] has as its target T5, Serine/threonine-protein kinase Nek1 (Homo sapiens) (UniProt Q96PY6).
T5 sequence (whole entry): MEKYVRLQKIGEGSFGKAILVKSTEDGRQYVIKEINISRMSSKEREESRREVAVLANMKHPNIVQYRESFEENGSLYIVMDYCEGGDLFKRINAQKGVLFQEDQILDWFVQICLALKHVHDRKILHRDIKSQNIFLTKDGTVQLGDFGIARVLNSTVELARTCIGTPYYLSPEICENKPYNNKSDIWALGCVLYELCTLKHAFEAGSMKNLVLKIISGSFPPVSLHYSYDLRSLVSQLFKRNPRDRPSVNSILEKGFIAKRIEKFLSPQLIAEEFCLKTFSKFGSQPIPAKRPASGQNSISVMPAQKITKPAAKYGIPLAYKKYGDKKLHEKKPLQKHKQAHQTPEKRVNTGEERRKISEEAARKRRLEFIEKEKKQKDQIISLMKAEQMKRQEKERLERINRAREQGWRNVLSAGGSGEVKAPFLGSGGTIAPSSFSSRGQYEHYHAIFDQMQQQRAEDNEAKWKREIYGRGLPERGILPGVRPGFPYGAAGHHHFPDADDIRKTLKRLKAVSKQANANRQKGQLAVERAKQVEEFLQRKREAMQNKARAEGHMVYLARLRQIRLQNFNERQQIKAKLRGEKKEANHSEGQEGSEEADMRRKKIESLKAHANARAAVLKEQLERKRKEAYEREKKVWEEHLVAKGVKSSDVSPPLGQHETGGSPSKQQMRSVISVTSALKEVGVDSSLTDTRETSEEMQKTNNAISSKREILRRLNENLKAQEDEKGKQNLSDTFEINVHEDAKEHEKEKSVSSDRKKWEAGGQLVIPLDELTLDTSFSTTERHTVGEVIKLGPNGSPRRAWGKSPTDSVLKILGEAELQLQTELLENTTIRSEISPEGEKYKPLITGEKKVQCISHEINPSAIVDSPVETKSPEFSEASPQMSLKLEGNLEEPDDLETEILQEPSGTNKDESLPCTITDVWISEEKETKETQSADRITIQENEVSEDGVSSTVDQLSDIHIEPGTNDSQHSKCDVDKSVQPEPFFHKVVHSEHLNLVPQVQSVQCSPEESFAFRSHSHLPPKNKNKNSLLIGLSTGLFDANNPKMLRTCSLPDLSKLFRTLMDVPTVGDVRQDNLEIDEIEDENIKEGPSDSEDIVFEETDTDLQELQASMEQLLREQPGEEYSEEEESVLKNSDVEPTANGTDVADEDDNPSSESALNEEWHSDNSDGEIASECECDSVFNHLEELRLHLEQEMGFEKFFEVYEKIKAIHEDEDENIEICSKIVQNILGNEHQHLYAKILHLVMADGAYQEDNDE
Conditions: at 0.1 µM.

Experiment [13] has as its target T5, Serine/threonine-protein kinase Nek1 (Homo sapiens). Conditions: at 1 µM.
Experiment [14] concerns the target T6, Serine/threonine-protein kinase Nek2 (Homo sapiens) (UniProt P51955).
T6 sequence (whole entry): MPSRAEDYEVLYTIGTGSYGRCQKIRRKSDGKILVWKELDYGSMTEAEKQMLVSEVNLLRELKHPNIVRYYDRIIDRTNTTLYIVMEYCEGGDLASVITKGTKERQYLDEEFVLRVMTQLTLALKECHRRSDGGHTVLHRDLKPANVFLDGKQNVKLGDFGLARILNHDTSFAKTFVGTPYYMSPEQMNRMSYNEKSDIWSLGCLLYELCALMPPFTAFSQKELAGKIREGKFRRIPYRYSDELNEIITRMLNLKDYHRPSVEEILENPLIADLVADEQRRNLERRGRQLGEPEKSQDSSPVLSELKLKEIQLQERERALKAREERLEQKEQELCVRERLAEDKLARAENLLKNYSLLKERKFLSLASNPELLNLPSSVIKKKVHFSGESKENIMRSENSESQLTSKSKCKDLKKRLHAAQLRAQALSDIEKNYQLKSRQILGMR
Conditions: at 0.1 µM.

For experiment [15], the target named is T6, Serine/threonine-protein kinase Nek2 (Homo sapiens). Conditions: at 1 µM.
Experiment [16] concerns the target Serine/threonine-protein kinase Nek6 (Homo sapiens) (UniProt Q9HC98). Conditions: at 0.1 µM.
Experiment [17] shares this target. Conditions: at 1 µM.
Experiment [18] has as its target Serine/threonine-protein kinase Nek7 (Homo sapiens) (UniProt Q8TDX7). Conditions: at 0.1 µM.
Experiment [19] shares this target. Conditions: at 1 µM.
The target in experiment [20] is T7, Serine/threonine-protein kinase Nek9 (Homo sapiens) (UniProt Q8TD19).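 Also: reported value is the mean percent inhibition of NEK9.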
T7 sequence (whole entry): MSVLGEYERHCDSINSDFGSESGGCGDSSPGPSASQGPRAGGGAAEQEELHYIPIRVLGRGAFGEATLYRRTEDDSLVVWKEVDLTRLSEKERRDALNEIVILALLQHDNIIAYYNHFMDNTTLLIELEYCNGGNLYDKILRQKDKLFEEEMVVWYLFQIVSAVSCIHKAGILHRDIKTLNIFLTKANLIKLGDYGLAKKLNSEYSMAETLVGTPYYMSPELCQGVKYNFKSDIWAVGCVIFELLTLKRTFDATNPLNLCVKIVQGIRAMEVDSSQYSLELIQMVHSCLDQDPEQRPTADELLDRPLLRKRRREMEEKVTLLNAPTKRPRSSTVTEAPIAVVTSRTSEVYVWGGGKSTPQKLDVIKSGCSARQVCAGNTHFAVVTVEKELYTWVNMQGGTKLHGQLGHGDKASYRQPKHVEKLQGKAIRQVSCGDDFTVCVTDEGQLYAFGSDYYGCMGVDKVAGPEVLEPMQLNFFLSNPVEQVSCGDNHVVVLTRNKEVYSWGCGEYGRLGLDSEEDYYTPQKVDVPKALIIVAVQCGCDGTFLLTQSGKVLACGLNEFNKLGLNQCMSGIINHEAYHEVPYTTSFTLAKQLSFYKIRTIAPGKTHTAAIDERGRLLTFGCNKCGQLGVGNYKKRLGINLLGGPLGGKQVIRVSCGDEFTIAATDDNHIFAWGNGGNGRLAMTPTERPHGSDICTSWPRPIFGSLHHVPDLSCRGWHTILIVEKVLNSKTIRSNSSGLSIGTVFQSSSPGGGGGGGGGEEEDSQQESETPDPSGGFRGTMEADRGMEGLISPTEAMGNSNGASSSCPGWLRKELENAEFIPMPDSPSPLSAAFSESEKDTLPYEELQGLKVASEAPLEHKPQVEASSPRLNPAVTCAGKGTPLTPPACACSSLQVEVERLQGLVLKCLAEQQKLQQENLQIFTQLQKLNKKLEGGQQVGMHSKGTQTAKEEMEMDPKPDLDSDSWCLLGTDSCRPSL
Conditions: at 0.1 µM.

As a reminder, the inhibition is the relative decrease from the control value, in per cent.

Serine/threonine-protein kinase Nek7 (Homo sapiens), sequence (Q8TDX7 whole entry, looked up): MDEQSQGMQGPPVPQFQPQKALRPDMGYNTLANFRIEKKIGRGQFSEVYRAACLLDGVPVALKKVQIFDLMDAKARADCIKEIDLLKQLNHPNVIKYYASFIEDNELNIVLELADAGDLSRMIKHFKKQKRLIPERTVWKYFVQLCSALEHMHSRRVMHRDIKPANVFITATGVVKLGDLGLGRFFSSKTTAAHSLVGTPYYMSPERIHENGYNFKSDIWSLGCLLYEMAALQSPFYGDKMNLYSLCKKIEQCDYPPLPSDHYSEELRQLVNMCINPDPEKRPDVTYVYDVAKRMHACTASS
Serine/threonine-protein kinase Nek6 (Homo sapiens), sequence (Q9HC98 whole entry): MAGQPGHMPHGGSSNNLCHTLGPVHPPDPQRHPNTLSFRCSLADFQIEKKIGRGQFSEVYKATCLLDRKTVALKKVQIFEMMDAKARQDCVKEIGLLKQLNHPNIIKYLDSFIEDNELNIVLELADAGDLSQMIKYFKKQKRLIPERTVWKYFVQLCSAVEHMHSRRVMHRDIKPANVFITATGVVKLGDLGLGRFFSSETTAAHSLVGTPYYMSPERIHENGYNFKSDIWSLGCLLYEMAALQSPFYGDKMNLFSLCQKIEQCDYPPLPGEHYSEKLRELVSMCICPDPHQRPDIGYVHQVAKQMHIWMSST
Casein kinase II subunit alpha (Homo sapiens), sequence (P68400 whole entry, looked up): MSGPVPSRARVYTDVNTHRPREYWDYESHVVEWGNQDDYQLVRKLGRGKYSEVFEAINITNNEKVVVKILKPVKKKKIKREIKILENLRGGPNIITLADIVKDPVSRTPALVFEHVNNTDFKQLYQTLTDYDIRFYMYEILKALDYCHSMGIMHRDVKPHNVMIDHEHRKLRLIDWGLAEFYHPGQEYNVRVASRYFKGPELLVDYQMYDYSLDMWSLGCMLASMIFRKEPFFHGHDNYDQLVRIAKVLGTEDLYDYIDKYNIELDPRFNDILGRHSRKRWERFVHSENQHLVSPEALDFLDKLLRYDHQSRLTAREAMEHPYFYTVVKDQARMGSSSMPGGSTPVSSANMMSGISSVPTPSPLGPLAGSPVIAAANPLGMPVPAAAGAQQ
Sphingosine kinase 1 (Homo sapiens), sequence (Q9NYA1 whole entry): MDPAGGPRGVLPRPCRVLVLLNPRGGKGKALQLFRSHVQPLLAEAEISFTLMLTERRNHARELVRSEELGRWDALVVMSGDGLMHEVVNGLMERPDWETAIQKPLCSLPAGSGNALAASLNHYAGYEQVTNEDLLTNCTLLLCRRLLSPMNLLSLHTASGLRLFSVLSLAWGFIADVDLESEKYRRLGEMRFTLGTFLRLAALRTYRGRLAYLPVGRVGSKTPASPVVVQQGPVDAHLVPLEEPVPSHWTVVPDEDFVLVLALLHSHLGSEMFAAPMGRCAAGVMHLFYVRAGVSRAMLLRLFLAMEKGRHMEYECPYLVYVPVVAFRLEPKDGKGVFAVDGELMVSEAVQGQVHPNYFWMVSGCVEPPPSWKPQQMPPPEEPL

Consider `COC(=O)Nc1nc2ccc(S(=O)(=O)c3ccc(NC(=O)Nc4cc(C(F)(F)F)ccc4F)cc3)cc2[nH]1`, for which the inhibition is -2.79% in experiment [1]; -0.31% in experiment [2]; 0.98% in [3]; -0.42% in [4]; -2.21% in [5]; 6.4% in [6]. Besides, the inhibition came out at 2.23% in experiment [7]; 5.3% in experiment [8]; 7.84% in [9]; 2.8% in [10]; 4.2% in experiment [11]; 2.08% in [12]. Besides, the inhibition is 1.85% in [13]; 3.76% in [14]; 4.26% in experiment [15]; 4.42% in experiment [16]; -3.58% in experiment [17]; 2.46% in [18]. The inhibition in experiment [19] came to 2.19%; in experiment [20] it was 2.21%.

Values taken from ChEMBL document CHEMBL1961873, “Compounds: GSK PKIS; Assays: Nanosyn kinase panel” (2012).
